Shown is part of a subset that was picked to be rich in hits.
Dicer inh – blocks human Dicer maturation of pre-miR-21 | Q9UPY3 | cat-ELCCA pre-miR-21 Dicer processing, chemiluminescence; hits give high values | z-score at 25 µM | 47,000 compounds, 6% hits | AID 1347074; in the data active = z-score above about 3, passing the limit was not always enough;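 note: plate controls were vehicle for no effect and no enzyme for full effect; higher signal means more uncleaved substrate so more Dicer inhibition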
Numbers without * were called inactive.

SMILES | Dicer inh
Cn1nccc1NS(=O)(=O)c1ccc(F)cc1Cl | -1.1
O=C(CC1Sc2ccccc2NC1=O)Nc1ccc2c(c1)OCO2 (centres undefined) | 3.9*
Cn1c(-c2ccccc2O)[n+](C)c2ccccc21 | -1.5
COc1ccc(-c2noc(-c3cccc4ccccc34)n2)cc1 | -0.04
COc1ccc(-n2c(CCC(=O)O)ccc2-c2cccs2)cc1 | 1.3
CN1CCN(Cc2c(O)ccc3c(=O)c(Oc4ccc(C(C)(C)C)cc4)c(C(F)(F)F)oc23)CC1 | 1.9
COCCNC(=O)c1nn2c(c1Br)NC(c1cccs1)CC2C(F)(F)F (centres undefined) | 0.27
C#CCSc1nnc2[nH]c(=O)cc(N)n12 | 2.7
O=[N+]([O-])c1cc(C(F)(F)F)ccc1Sc1ccc(C(F)(F)F)cn1 | -0.36
Cc1ccc(C)n1-c1ccc(C2(O)CCSc3ccc(F)cc32)cc1 (centres undefined) | 4*
C=C(C)CSc1nc2sc3c(c2c(=O)[nH]1)CCCC3 | 0.28
COc1cc(/C=N/NC(=S)N/N=C/c2ccc(O)c(OC)c2)ccc1O | 3.9*
O=C(CSc1nc2c(c(C(F)(F)F)n1)CCc1ccccc1-2)NCC1CCCO1 (centres undefined) | 0.48
COc1ccc(C2Nc3ccccc3NC3=C2C(=O)CC(c2ccccc2)C3)cc1O (centres undefined) | 1.5
O=C(CC1Sc2ccccc2NC1=O)Nc1ccc(Cl)cc1 (centres undefined) | -0.08
CC1=C(C(=O)OC2CCCC2)C(c2ccc(Br)cc2)C2=C(CC(C)(C)CC2=O)N1 (centres undefined) | -0.64
O=C(CSc1nc(-c2ccco2)cc(C(F)(F)F)n1)Nc1ccc(-n2cccc2)c(Cl)c1 | -0.31
C=CCOC(=O)C1=C(C)NC2=C(C(=O)CCC2)C1c1ccc(OCc2ccccc2)c(OC)c1 (centres undefined) | -0.61
CCOC(=O)c1c(NC(=O)Nc2sc(C)c(-c3ccccc3)c2C(=O)OCC)sc(C)c1-c1ccccc1 | -1.7
Cn1c(=O)c2c(nc(NCc3cccnc3)n2Cc2ccccc2F)n(C)c1=O | 1.8
C=CCOc1ccc(C2N3CC4(C(C)C)CN2CC(C(C)C)(C3)C4=O)cc1 (centres undefined) | 1.4
Cc1cccc(NC(=O)NC(=O)c2ccc(C(C)(C)C)s2)n1 | 1.1
O=C1CC(N2CCN(c3ccccc3O)CC2)C(=O)N1c1ccccc1F (centres undefined) | 2.3
CC(C)(C)OC(=O)N[C@@H](Cc1ccccc1)C(=O)NNC(=S)NCC1CC1 | 2.1
CC(C)(C)c1cc(NC(=O)C(Cl)Cl)c(C(N)=O)s1 | -0.06
SMILES | Dicer inh
COc1ccc(-c2nc(-c3ccccn3)no2)cc1OC | 1.2
O=C(Nc1ccc2oc(-c3cccc4ccccc34)nc2c1)c1ccc([N+](=O)[O-])o1 | 1.7
CN(C)CCN1C(=O)C(O)=C(C(=O)c2cccs2)C1c1ccncc1 (centres undefined) | 4.1*
c1ccc2[nH]c(SCc3cn4ccsc4n3)nc2c1 | 0.41
Cc1ccc(OCCSc2nc(C)cc(=O)[nH]2)cc1 | 4.9*
COc1ccc(CNc2nc3ccccc3n2C)cc1OC | 1.8
COc1ccc(COC(=O)C2=C(C)NC3=C(C(=O)CCC3)C2c2ccc(OC)c(OC)c2)cc1 (centres undefined) | 1.2
NC1=NC(c2ccccc2)n2c(nc3ccccc32)N1 (centres undefined) | 2.2
COc1ccc(NC(=O)c2cnn3c2NC(c2ccco2)CC3C(F)(F)F)c(OC)c1 (centres undefined) | 3
O=C(/C=C/c1cccs1)Nc1ccc(N2CCOCC2)c(C(=O)O)c1 | 0.8
N#CCS(=O)(=O)Cc1ccc(Cl)cc1 | -0.91
Nc1nc(-c2cccnc2)nn1C(=O)c1cccs1 | -0.07
CCCN1C(=O)C2(/C(=C(/O)c3ccc(C)c(F)c3)C(=O)C(=O)N2CCCOC)c2ccccc21 (centres undefined) | 1
O=c1[nH]c(/C=C\c2ccco2)c([N+](=O)[O-])c(=O)[nH]1 | -0.49
COCc1cc(=O)[nH]c(/N=C(\N)Nc2ccccc2SC)n1 | 1.8
COc1ccc(Oc2ccc(C(F)(F)F)cc2NC(=O)c2nn(-c3ccccc3)nc2C)cc1 | 0.67
Cc1sc2c(c1C)C(=O)/C(=C\Nc1ccccn1)S(=O)(=O)N2C | 0.25
COCCNC(=O)CSc1nc(N)c2c3c(sc2n1)CCCC3 | -0.14
COC(=O)C1=C(C)Nc2ncnn2C1c1ccc(O)cc1 (centres undefined) | 2.1
O=C(CSCC(=O)c1ccc(Br)cc1)c1ccc(Br)cc1 | -2.9
O=S(=O)(c1ccc2ccccc2c1)N1CC=C(c2ccccc2)CC1 | -0.32
CCCCCCn1cnc2c(sc3nc4c(cc32)COC(C)(C)C4)c1=O | -1.5
O=c1oc(-c2ccccc2Br)nc2ccccc12 | 4.6*
Cc1cc(C)c2c(n1)sc1c(=O)n(Cc3ccc([N+](=O)[O-])cc3)cnc12 | -0.27
CC(C)c1ccc2nc(-c3ccc(N)cc3)[nH]c2c1 | 19*
SMILES | Dicer inh
Cc1cc(Cl)cc2c1C(=O)/C(=C\c1cccnc1)S2 | -0.04
CC(C)(C)C(=O)CSc1nc(N)c(C(=O)C(C)(C)C)s1 | -1.1
Nc1ccc2oc(-c3cccc(Cl)c3)nc2c1 | 2.3
CCCCNC(=O)c1cc2cccc([N+](=O)[O-])c2[nH]1 | 1.1
COc1ccccc1-c1nnc(Sc2sccc2[N+](=O)[O-])n1-c1ccccc1 | -0.48
CC1=CC(C)(C)N(C(=O)CN2C(=O)C3CCCCC3C2=O)c2cc(C)ccc21 (centres undefined) | 0.21
CC(C)S(=O)(=O)c1csc(NC(=O)Nc2cc(C(F)(F)F)cc(C(F)(F)F)c2)c1Cl | 1.5
Cc1ccc(C)n1-c1cc(C(=O)O)cc(C(=O)O)c1 | 11*
CCC(C)Cn1c(C)c2c(=O)n(-c3nc4ccccc4s3)[nH]c2cc1=O (centres undefined) | 0.75
COC(=O)c1sccc1Oc1ccc(C(F)(F)F)cc1NC(=O)c1cnn(-c2ccc([N+](=O)[O-])cc2)c1C(F)(F)F | 4*
Cc1nn2c(C(F)(F)F)cc(-c3ccco3)nc2c1-c1ccc(Cl)cc1 | -1.1
COC(=O)c1scc(C#N)c1N=CN(C)C | -3.9
Cc1ccc(C(=O)CC(=O)c2ccc(Cl)cc2)c(O)c1 | 4.4*
CCOC(=O)C1=C(N)Oc2cc(O)ccc2C1c1ccccc1 (centres undefined) | 0.12
O=C(Nc1csc(-c2cccs2)n1)Nc1ccc(F)cc1F | 3.2
Cc1ccc(N(CC2=CC3C=CC=CC3NC2=O)C(=O)c2cncc(Br)c2)cc1 (centres undefined) | 0.07
O=C1/C(=C/c2ccc(Cl)cc2)N=C(c2ccccc2)N1c1ccc(F)cc1 | 7.9*
CSc1nc(C=Nc2cccc(Cl)c2)c(O)n1Cc1cccc(Cl)c1 | 1.6
Cc1nn2c(N)cc(-c3ccccc3)nc2c1-c1ccccc1 | 3.8*
COc1cc(/C=C/c2nc(-c3ccccc3O)n(-c3ccccc3)n2)ccc1O | 6*
CC(c1ccccc1)n1c(CCc2ccc(O)cc2)n[nH]c1=S (centres undefined) | -0.57
Cc1nc(-c2coc3c(C)c(O)c(CN(C)C)cc3c2=O)cs1 | -0.18
Cn1c(=O)c2c(nc(NCCCO)n2Cc2ccc(Br)cc2)n(C)c1=O | 2.1
Cc1nn(C)c(Cl)c1S(=O)(=O)Nc1ccc(Oc2ccc(F)cc2)cc1 | 3.2*
CCOC(=O)/C(=C\Nc1ccc(F)cc1)[N+](=O)[O-] | 0.61
Cc1ccccc1NC(=S)NNC(=O)c1ccccc1Cl | 0.06
Cc1nnc(SCC(=O)Nc2ccc(F)cc2F)s1 | 0.78

Bioassay records deposited in PubChem BioAssay by Center for Chemical Genomics, University of Michigan.
